hERG WT inh = qHTS for Inhibitors of KCHN2 3.1: Wildtype qHTS | 340,000 tested, 0.37% active | activity change, % at 1.84 µM | U2OS, BacMam KCNH2, thallium flux FluxOr; hits give low values | Voltage-gated inwardly rectifying potassium channel KCNH2 (Homo sapiens), Q12809;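 active means maximum activity change below -70%; inconclusive means maximum activity change between -70% and -50%; inactive means maximum activity change above -50%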; further: on the % scale 0 is the no-effect control and ±100 the full control effect
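U2OS cells were transduced with wild-type KCNH2 virus (2.03 x 10^8 / mL) for 4 h at room temperature, then cultured overnight at 37 C. Thallium flux was read with FluxOr dye. Rate constants were normalized to DMSO controls.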
TRPV1 potentiator = HTS Assay for Compounds that Act as Potentiators of the Vanilloid Receptor 1. TRPV1-expressing cells, Fluo-8 calcium influx, capsaicin EC20 potentiation. potentiation, % at 8.33 µM. 320,000 tested, 0.02% active; in the data active means potentiation above about 80%; inconclusive means between about 30% and that limit; further: 0% is about no effect
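Cells expressing TRPV1 were dye-loaded with Fluo-8 and read kinetically: 10 s baseline, 3 min after compound (agonist portion), then 2 min after EC20 capsaicin (allosteric enhancer portion). Calcium-bound dye fluorescence at 480/520 nm.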
TRPML1 blocker = qHTS for Inhibitors of the Human Mucolipin Transient Receptor Potential 1 (TRPML1) | TRPML1-inducible cells, Ca2+ dye fluorescence, FDSS; hits give low values; inhibition of EC80 agonist-evoked calcium signal | 390,000 tested, 0.02% active | Mucolipin-1 (Homo sapiens), Q9GZU1 | activity change, negative = inhibition, % (no concentration beside the values); in the data active means activity change below about -50%; inconclusive means between about -30% and that limit;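 further: stimulus is agonist 54-4 at its EC80 concentration; on the % scale 0 is the no-effect control and ±100 the full control effect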
Target sequence (Q9GZU1 whole entry, looked up): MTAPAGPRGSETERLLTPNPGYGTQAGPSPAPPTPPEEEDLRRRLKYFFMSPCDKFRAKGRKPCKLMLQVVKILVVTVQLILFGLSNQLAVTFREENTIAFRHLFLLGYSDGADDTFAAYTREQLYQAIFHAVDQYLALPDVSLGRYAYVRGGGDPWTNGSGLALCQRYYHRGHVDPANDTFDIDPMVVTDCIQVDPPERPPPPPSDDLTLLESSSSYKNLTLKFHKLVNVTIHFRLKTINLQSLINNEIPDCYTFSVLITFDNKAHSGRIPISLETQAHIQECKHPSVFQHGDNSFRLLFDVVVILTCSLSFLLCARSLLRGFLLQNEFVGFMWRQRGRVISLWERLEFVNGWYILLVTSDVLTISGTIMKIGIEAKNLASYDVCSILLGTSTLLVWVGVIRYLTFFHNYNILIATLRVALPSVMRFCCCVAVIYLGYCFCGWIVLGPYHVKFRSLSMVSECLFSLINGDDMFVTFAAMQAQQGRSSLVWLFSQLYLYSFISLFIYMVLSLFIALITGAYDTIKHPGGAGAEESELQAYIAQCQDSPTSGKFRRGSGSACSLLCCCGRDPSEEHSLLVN
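Tet-induced TRPML1-DL cells loaded with Ca8 no-wash calcium dye were read kinetically on FDSS. Compound addition was followed by EC80 agonist 54-4 (4 uM final); inhibition was read over 110 s.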
TRPV1 agonist = HTS Assay for Compounds that Act as Agonists of the Vanilloid Receptor 1; AID 540275, 2011; 320,000 tested, 0.19% active; TRPV1-expressing cells, Fluo-8 calcium influx, agonist mode; activation, % at 8.33 µM; Transient receptor potential cation channel subfamily V member 1 (Homo sapiens), Q8NER1; in the data active means activation above about 80%; inconclusive means between about 30% and that limit; further: 0% is about no effect
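TRPV1-expressing cells were cultured overnight at 35.5C and loaded with Fluo-8 calcium dye for 40 to 90 min at room temperature. After a 10 s baseline, compound was added and calcium influx was read kinetically for 3 min (ex 480/em 520 nm).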
KCNH2 3.1 inh = qHTS for Inhibitors of KCHN2 3.1: Mutant qHTS. Potassium voltage-gated channel subfamily H member 2, brain isoform KCNH2 3.1 (human). U2OS KCNH2 3.1, thallium flux FluxOr; hits give low values. activity change, % (tested at about 1.8 µM). 340,000 tested, 0.95% active. AID 720553, 2013;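 active means maximum activity change below -70%; inconclusive means maximum activity change from -70% to -50%; inactive means maximum activity change above -50%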;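 further: thallium influx rate constant from kinetic fluorescence after stimulation buffer; on the % scale 0 is the no-effect control and ±100 the full control effect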
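Normalized rate constant (relative to positive and negative DMSO controls) derived from a 2 min kinetic fluorescence read after stimulation; U2OS cells expressing the 3.1 isoform via virus at 1.77 x 10^8 /mL.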
TRPML1 ag = qHTS for Agonists of the Human Mucolipin Transient Receptor Potential 1 (TRPML1) | Mucolipin-1 (Homo sapiens), Q9GZU1 | 410,000 tested, 0.12% active | TRPML1-expressing cells, Ca2+ dye fluorescence, FDSS | activation, % (no concentration beside the values); in the data active means activation above about 50%; inconclusive means mostly about 30% to 49%; further: 0% is about no effect
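Cells: TRPML1-DL, 1X Tet inducer, ~16 h at 37 degrees C/5% CO2. Dye: ABD Ca8 no-wash + quencher, 45-90 min RT. Read: 10 s baseline, compound add, 110 s agonist phase; 54-4 EC80 (4uM final), 110 s antagonist phase.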
* = called active by the depositor; ? = inconclusive; . = no result given. An excerpt weighted towards active compounds, which were near 1.3% of everything screened.

SMILES	hERG WT inh	TRPV1 potentiator	TRPML1 blocker	TRPV1 agonist	KCNH2 3.1 inh	TRPML1 ag
COc1ccc(CC2(CO)CCN(Cc3ccc4c(c3)CCO4)CC2)cc1	-154*	-6	72	7	-181*	0
Cc1ccc(-c2csc(NC(=O)c3ccc4c(=O)n5c(nc4c3)CCCCC5)n2)cc1	-77*	-1	0	0	-10	0
CCc1ccccc1NC(=O)Nc1ccc2c(c1)N(CC)C(=O)c1ccccc1S2	.	.	-2	.	.	1
Fc1cccc(Cc2noc(CN3CCN(C4CCc5ccccc5C4)CC3)n2)c1 (configuration not stated)	-24	1	-11	1	-85*	1
Clc1ccc(-c2csc(=Nc3cccnc3)n2CCCn2ccnc2)cc1Cl	16	5	52	0	?	0
CCc1ccc(S(=O)(=O)c2cn(C)c3cc(N4CCC(C)CC4)c(F)cc3c2=O)cc1	.	.	-15	.	.	0
COc1ccc(C2N(S(=O)(=O)c3ccc(C)cc3)CCN2S(=O)(=O)c2ccc(C)cc2)cc1	-6	0	-1	7	-72*	1
C/C=C/c1ccc(OCC(O)CN2CCCCC2CC)c(OC)c1 (configuration not stated)	22	0	4	4	-24	-1
Cc1ccc(CNC(=O)c2cccn2-c2nnc(N3CCCCC3)s2)cc1	.	.	4	.	.	2
Clc1ccc2nc(C3CCN(Cc4ccccc4)CC3)[nH]c2c1	4	2	7	5	?	1
Cc1nc(Nc2ccc(Cl)cc2)c2oc3ccccc3c2n1	-6	1	18	5	-7	1
N/C(=N/OC(=O)c1ccccc1F)c1nonc1N	5	-6	6	7	10	1
Cn1c(=O)c2c(nc3sccn32)n(C)c1=O	10	88*	14	2	-3	0
Cc1ccc(S(=O)(=O)NNC(=O)c2ccc(C(=O)N(c3ccccc3)c3ccccc3)cc2)cc1	.	.	.	.	.	-1
Cc1c(CN2CCC(CO)(Cc3ccccc3)CC2)c2ccccc2n1C	38	1	10	5	5	1
CC1(C)Cc2c(sc(NC(=O)COc3ccc(Cl)cc3)c2C(N)=O)C(C)(C)N1	16	11	21	0	-73*	0
CN1C(=O)c2ccccc2Sc2ccc(NC(=O)N3CCN(c4ccc(F)cc4)CC3)cc21	.	.	58	.	.	0
CN(CCC(=O)Nc1ccc2c(c1)OCO2)Cc1ccccc1	5	-12	-10	-1	-1	0
O=C(Nc1ccnn1C1CCN(Cc2ccc3nonc3c2)CC1)c1cccc(F)c1	11	-34	4	2	-7	1
CN(Cc1cn(C)nc1-c1ccc(Oc2ccccc2)cc1)Cc1cnc2ccccn12	2	2	67	2	-32	2
CCC(C)NC(=O)CN1C(=O)NC2(CCc3ccccc3C2)C1=O (configuration not stated)	0	21	7	2	-77*	0
COc1ccc(NC(=O)NCCCCc2ccccc2)cc1	-3	-1	-10	?	10	0
COc1ccc(S(=O)(=O)N2CCOCC2)cc1NC(=O)CSc1ccccc1	12	-15	-5	12	-2	1
CC(/C=N/NC(=O)c1ccc(Cn2cc([N+](=O)[O-])cn2)o1)=C\c1ccccc1	-1	-1	2	1	-79*	2
O=C(c1ccc(C(F)(F)F)cc1)N1CCC(=O)N(C(COCc2ccc(C(F)(F)F)cc2)Cc2ccccc2)CC1 (configuration not stated)	1	-16	11	2	-112*	0
SMILES	hERG WT inh	TRPV1 potentiator	TRPML1 blocker	TRPV1 agonist	KCNH2 3.1 inh	TRPML1 ag
CC(C)(C)C(=O)NC(=S)NNC(=O)c1ccc(-c2ccccc2)cc1	-26	-21	4	?	-14	80*
CC(=O)Nc1ccn(C2OC(C(COC(C)=O)NC(=O)C(C)NC(=O)OC(C)(C)C)C(OC(C)=O)C2OC(C)=O)c(=O)n1 (configuration not stated)	.	.	-14	.	.	0
CCN(CC)c1ccc2cc(C(N)=O)c(=O)oc2c1	-7	-8	0	-5	15	0
CCOC(=O)c1cc(C#N)c(N2CCN(c3ccccn3)CC2)nc1-c1ccccc1	4	5	9	5	-94*	3
COc1cc(NC(=O)c2cc3nc(-c4ccccc4)cc(-c4ccccc4)n3n2)cc(OC)c1OC	-5	-1	95	-3	-73*	1
Cc1nc2ccc(Cl)cc2nc(C)/c1=N\O	-9	-10	-18	12	-92*	2
Cc1ccccc1C(=O)c1cccn1CC(=O)N1CCCCCC1	5	0	12	-1	-100*	0
CC(C)C[C@H]1CNC(=S)N1CC1CCN(CC2CCCC2)CC1	48	.	-3	.	9	0
O=C(NN=C1CCCC1)c1ccc(O)cc1	-11	-13	1	19	-4	0
Cc1cc(C)c(S(=O)(=O)N2CCN(c3ccc([N+](=O)[O-])c(-n4nc(C)cc4C)c3)CC2)c(C)c1	-17	0	-7	-3	-10	0
CCCCCCCCCCCCCCCC[n+]1ccc(/C=C/c2c[nH]c3ccccc23)cc1	.	.	.	.	.	16
COc1ccc(C(=S)N2CCOCC2)cc1OC(=O)c1ccccc1	-22	7	-9	4	-3	0
Clc1ccc(-c2cc(C3CCNCC3)[nH]n2)cc1	0	-21	4	0	-48	-1
CCCS(=O)(=O)N1CCC(C(=O)N2CCOCC2)CC1	-8	2	1	0	23	-1
N#C/C(=C\c1ccc([N+](=O)[O-])cc1)C(=O)NCCCn1ccnc1	2	7	25	-2	10	1
c1ccc(CNc2nc(N3CCN(Cc4ccccc4)CC3)nc3ccccc23)cc1	-42	0	13	2	-104*	1
CCOc1ccc(C(=O)N2CCN(c3cccc(Cl)c3)CC2)cc1	.	-14	18	27	-14	2
COc1ccccc1NC(=O)C(C)N1CCN(C/C=C/c2ccccc2)CC1 (configuration not stated)	-82*	6	8	-2	-95*	-1

Source: PubChem (National Center for Advancing Translational Sciences (NCATS))
